CRE-bla Fsk: modulators of forskolin-stimulated CRE signaling in CHO cells. hit rate 2.5% among 71,000. CHO CRE-bla reporter (cAMP response element driving beta-lactamase), forskolin EC10, beta-lactamase ratio. Potency, µM (series often up to 38.2 µM), for the others: at the top dose activity change, negative = inhibition, most hits filed as activators; active = well fitted activation curve with a large enough effect in the signal ratio, with a control signal flat, not every such curve was filed as active; inconclusive = small, poorly fitted or top-dose-only effect, or effect the other way, or a change in a side signal; the % refers to the signal ratio; note: potency is the fitted concentration of half-maximal effect; % of control where 0% means no effect
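Beta-lactamase reporter under a cAMP responsive element in CHO cells; compounds tested in titration series against EC10 NKH 477, 3 h at 37 °C. Read-out: CCF4 FRET ratio 460nm/530nm (excitation 405nm) giving %Activity, fitted to AC50.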
HBB splice mod: modulators of hemoglobin beta chain splicing | HBB splicing reporter cell assay, activation; EGFP reporter with mutant IVS2-654 intron; response scale: normalised to 500 nM splice-correcting PNA | Potency, µM (top dose mostly 46.1 µM), without a hit: at the highest dose activation, actives largely listed as activators | hit rate 0.06% among 65,000 | AID 925; note: potency is the fitted concentration of half-maximal effect; 0% is about no effect
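Compounds were applied for 2 days to HeLa EGFP-654 cells, 500/well in Optimem with 2% FCS. The reporter's EGFP is disrupted by mis-splicing of beta-globin intron IVS2-654. Readout: summed well GFP fluorescence from 488 nm laser scanning; reference was 500 nM antisense […] 654 PNA.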
Imprint erasure: genomic imprint erasure induction; mouse ES Peg3-LacZ reporter, beta-gal luminescence, 40 h; Potency, µM (titrated, usually from 60.7 µM), for inactives: at the highest dose activity change, positive = activation, hits mostly activators; hit rate 0.02% among 110,000; AID 1948; note: potency is the fitted concentration of half-maximal effect
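Imprint erasure is scored as LacZ activity from the silenced maternal Peg3 allele in feeder-free female ES cells cultured 40 h with LIF. Luminescence is normalized to in-plate negative controls and fitted to the Hill equation.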
GFP derepression: epigenetic GFP locus derepression in mouse cells; mouse C127i GFP locus derepression, cytometry, 30 h; Potency, µM (doses to about 46.1 µM), for the others: top-dose GFP derepression (activation); hit rate 0.09% among 68,000; note: % of control where 0% means no effect
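Derepression screen: silenced CMV-GFP reporter in murine C127i cells, 30 h compound incubation at 37 C, washed cells imaged by laser-scanning cytometer to enumerate GFP-expressing objects of 20 to 120 um.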
IkB sig inh: inhibitors of IkB signaling in ABC-DLBCL cells; ABC-DLBCL IkBa-CBG/CBR dual luciferase ratio, 4 h; response scale: scaled: untreated 0%, proteasome inhibitor 100%; Potency, µM (top dose mostly 57.1 µM), inactives show at the highest dose IkBa stabilization activation; hit rate 0.04% among 110,000; active = well fitted curve in the direction sought with a large enough effect in the signal ratio, not every such curve was filed as active; inconclusive = small, poorly fitted or top-dose-only effect, or a change in a side signal; the % refers to the signal ratio;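 note: potency is the fitted concentration of half-maximal effect; the direction sought is a rising ratio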
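Curves were fitted separately to fusion (green), unfused (red) and ratio luminescence, then classed by r2, magnitude and activity. Cells: OCI-Ly3, 4 h compound plus doxycycline at 37C; 10 uM MG-132 defined full response.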
* marks the source's active call; other numbers are inactive results; ? = inconclusive; . = no result given; [ ] = remark or other dose. Only a selection was taken, and hits are over-represented in it overall. Unless noted, calls come from the whole dose curve; as a rule, active = well fitted curve in the direction sought with a large enough effect; inconclusive = small, poorly fitted or top-dose-only effect, or another doubt; inactive = no such curve, though single readings can be large; an effect the other way counts as inactive or inconclusive.

SMILES	CRE-bla Fsk	HBB splice mod	Imprint erasure	GFP derepression	IkB sig inh
COc1ccc(C2=NOC(C(=O)Nc3ccc(C(C)=O)cc3)C2)cc1OC (centres undefined)	?	-1%	-13%	0%	0%
CCOC(=O)c1c(NC(=O)CSc2n[nH]c(-c3ccco3)n2)sc(C)c1C	0.063µM*	2%	-9%	3%	?
CCOc1ccc(NC(=O)CC2CC(C)(C)OC2=O)cc1 (centres undefined)	-15%	-1%[0.369 µM]	-4%	6%	0%
c1coc(CNc2nc3sc4c(c3c3ncnn23)CCCC4)c1	6.3µM*	1%[57.5 µM]	-16%	6%	-3%
CCOC(=O)c1sc(NC(=O)c2ccc3ncsc3c2)nc1C	13µM*	1%	-55%	.	10%
CCOc1cc(C2NC(=O)NC(C)=C2C(=O)OC(C)CC)cc(Br)c1O (centres undefined)	10µM*	2%	-7%	5%	-1%
C=C(C)Cn1c(SCC#N)nc2ccccc2c1=O	10µM*	-1%	1µM*	-1%	-2%
c1ccc(CNc2ncnc3nc[nH]c23)cc1	-5%[17.1 µM]	-1%[20.6 µM]	-9%[16.8 µM]	5%[20.6 µM]	5%[25.6 µM]
Cc1ccc(N2CC(NC(=O)c3ccc(S(=O)(=O)N4CCCC4)cc3)CC2=O)cc1 (centres undefined)	.	.	3%[10.9 µM]	.	3%
S=C(Nc1ccccn1)c1ccccn1	1%	0%[9.22 µM]	-81%	4µM*	?
CCOc1cc(C(Nc2cc(C)ccn2)c2ccc3cccnc3c2O)ccc1OC (centres undefined)	.	.	-30%[10.9 µM]	.	?
O=C1CCCN1CCCNc1ncnc2c1[nH]c1ccc(Cl)cc12	1µM*	-2%[0.369 µM]	-19%	0%	-1%
COCCN(CCOC)c1ncnc2c1cnn2-c1ccc(Cl)cc1	10µM*	0%	-5%	2%	-4%
CCc1ccc(NC(=O)Cn2c(-c3cncs3)nc3ccccc32)cc1	.	.	-11%[10.9 µM]	.	?
Cc1c2cnn(-c3ccccc3)c(=O)c2c(C)n1CCCC(=O)Nc1ccc(F)cc1F	.	.	-9%[10.9 µM]	.	?
CCCCCn1c(N(C)Cc2ccccc2)nc2c1c(=O)[nH]c(=O)n2C	10µM*	0%	-8%	.	-2%
COc1ccc(CCNC(=O)C(C)n2nc(C)c3sc4ccccc4c3c2=O)c(OC)c1 (centres undefined)	.	.	-21%[10.9 µM]	.	?
Cc1ccc(S(=O)(=O)c2c(O)cc(C)c(NS(=O)(=O)c3ccc(Cl)cc3)c2C)cc1	.	.	2%[10.9 µM]	.	?
CCOc1ccccc1CNC(=O)c1cnc2sc(N(CC)CC)nn2c1=O	.	.	-4%[10.9 µM]	.	?
CC(=O)c1cc(-c2ccc(F)cc2)n(CCC(=O)Nc2nc3ccc(C)cc3s2)c1C	.	.	-10%[10.9 µM]	.	0%
CCCCc1ccc2nc(NC(=O)OC)[nH]c2c1	0.25µM*	-1%[20.6 µM]	-25%[16.8 µM]	-1%[20.6 µM]	?
CCCn1c(=N)c(C(=O)NCc2ccco2)cc2c(=O)n3cc(C)ccc3nc21	.	.	-9%[10.9 µM]	.	-2%
CCCCc1nn2c(C)c(-c3ccc(OCC)cc3)nc2s1	.	.	-11%[10.9 µM]	.	-2%
CCCSc1ncnc2c1oc1ccccc12	?	1%	-8%	11%	-2%
O[C@H](C[C@@H]1CCCCN1)c1ccc2c(c1)oc1ccccc12	22%[7.6 µM]	2%[9.22 µM]	-10%[10.9 µM]	1.3µM*	-6%[11.4 µM]
SMILES	CRE-bla Fsk	HBB splice mod	Imprint erasure	GFP derepression	IkB sig inh
CC(C)C(=O)N1c2ncnn2C2(CCCCC2)[C@@H]2CCCC[C@@H]21	.	.	-17%[10.9 µM]	.	0%
Cc1nc(NCc2ccccc2)c2nc(-c3ccccc3)n(CCCN3CCOCC3)c2n1	?	-1%	-18%	.	.
CCOC(=O)N1CCc2c(sc3c2c(=O)n(Cc2ccccc2)c(=O)n3Cc2c(F)cccc2Cl)C1	.	.	-17%[10.9 µM]	.	0%
COc1ccccc1CNc1nc(-c2ccco2)nn1C(=O)c1ccccc1[N+](=O)[O-]	.	.	5%[10.9 µM]	.	?
COc1cc(C(=O)NCC(c2cccs2)S(=O)(=O)c2ccc(F)cc2)cc(OC)c1OC (centres undefined)	.	.	-10%[10.9 µM]	.	?
COC(=O)Cc1c(C)c2cc(Cl)c(OC(=O)c3ccco3)cc2oc1=O	?	-1%	-23%	0%	2%
COc1cc(-c2nn3c(-c4cccnc4)nnc3s2)cc(OC)c1OC	.	.	.	4%[20.6 µM]	.
Cc1ccc(NC(=O)C2CCCN2S(=O)(=O)c2cccc3cccnc23)cc1 (centres undefined)	.	.	-7%[10.9 µM]	.	-3%
COc1ccc(-c2nc3cnc(OC)nc3n(Cc3cccc(OC)c3)c2=O)cc1	2.5µM*	-1%	.	0%[9.22 µM]	2%[11.4 µM]
CCN(CC)CCN(Cc1cc2cc3c(cc2[nH]c1=O)OCCO3)C(=O)NC1CCCCC1	15%	.	.	-1%	0%
CN1[C@@H]2CC[C@@H]1CC(OC(=O)[C@H](CO)c1ccccc1)C2 (some centres undefined)	.	.	9%	.	.
COc1cc2c(cc1OC)-c1cc(NC3CCCCCCC3)nc(=O)n1CC2	0.4µM*	1%[57.5 µM]	-12%	2%	-2%
O=c1c(CCc2ccccc2)nc2cnc(N3CCOCC3)nc2n1-c1ccccc1	7.9µM*	-1%	-6%	-5%[9.22 µM]	-2%[11.4 µM]
CN(Cc1ccccc1)c1nc2c(c(=O)[nH]c(=O)n2C)n1Cc1ccccc1	?	0%[57.5 µM]	-5%	-2%	0%
CCC(C(=O)Nc1cc(OC)ccc1OC)n1c(C)c2cnn(-c3ccccc3)c(=O)c2c1C (centres undefined)	.	.	6%[10.9 µM]	.	0%
CN(C)C(=O)c1ccc(-c2nc(NCc3ccccc3)c3ccccc3n2)cc1	2µM*	0%	-33%	2%[9.22 µM]	-1%[11.4 µM]
COc1ccc2cc3cc(C(=O)NCCc4ccc(OC)c(OC)c4)oc3nc2c1	3.2µM*	0%	-15%	3%	?
Cc1nc(NCCNC(=O)c2ccco2)c2c(C)c(C)sc2n1	5µM*	-8%	-18%	-1%	-1%
CCOC(=O)c1c(C)[nH]c(C(=O)COC(=O)c2ccccc2NC(=O)c2ccco2)c1C	2µM*	0%[57.5 µM]	-19%	9%	0%
[O-][n+]1onc2c1CCC1N(O)C(c3ccccc3)CC21O (centres undefined)	3.2µM*	0%	-2%	3%	-1%
Cc1ccc2nc3c(cc2c1)CN(Cc1ccco1)C(=NCC1CCCO1)S3 (centres undefined)	1%	0%[57.5 µM]	-29%	-2%	?
CC1=C(C(=O)Nc2ccc(Cl)cc2)C(C(C)C)n2nc(SCc3ccc(Cl)cc3)nc2N1 (centres undefined)	.	.	-1%[10.9 µM]	.	?
CCOc1ccc(C2=Nn3c(nnc3-c3ccc(OC)cc3)SC2)cc1	13µM*	1%[57.5 µM]	-21%	-2%	0%

High-throughput results as filed in PubChem.
